Source: PubChem (National Center for Advancing Translational Sciences (NCATS))
FBPA Giardia inh – qHTS Assay for Inhibitors of Fructose-1,6-bisphosphate Aldolase from Giardia Lamblia | A8B2U2 | AID 2451, 2010 | purified Giardia FBPA | Potency, µM (series often up to 59.6 µM), inactives show at the highest dose activity, negative = inhibition, hits mostly inhibitors | actives 0.71% (n = 290,000); also: potency is read from the fitted curve at half-maximal effect; % is scaled to controls: 0 for no effect and ±100 for the full control effect; nearly all actives have a fitted effect of over 55% in size
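Giardia FBPA (40 nM reagent) was preincubated 10 min at RT with compound (up to 57.5 uM final), then substrate plus GAPDH/TPI/NAD/arsenate coupling system with diaphorase/resazurin was added; resorufin fluorescence (525/598 nm) was read after 20 min.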
Shiga inhibitor – A qHTS for Small Molecule Inhibitors of Shiga Toxin. actives 9.2% (n = 290,000). AID 2315, 2010. Vero cells, Shiga toxin protein synthesis inhibition reporter. inhibition, % at 38.7 µM; in the data active = inhibition mostly above about 28%, no sharp cut-off; inactive = mostly below about 43%; also: 0% is about no effect
Cycloheximide cs – Cycloheximide Counterscreen for Small Molecule Inhibitors of Shiga Toxin; actives 12% (n = 300,000); AID 2314, 2010; max response, %; cell reporter, cycloheximide protein synthesis inhibition counterscreen; in the data active = max response mostly above about 13%, no sharp cut-off; inactive = mostly below about 14%; also: read at 38.3 µM for the half of the compounds with a filed dose; 0% is about no effect
RE007 growth inh – qHTS Assay for Inhibitors of the HIV-1 protein Vpr | S. pombe RE007 Vpr strain, BacTiter-Glo ATP luminescence, 24 h | AID 651644, 2012 | Potency, µM (titrated, usually from 92.2 µM), for inactives: at the top dose activity change, negative = less growth, usual class: inhibitors | actives 0.21% (n = 360,000); active = well fitted falling curve with a large enough effect; inconclusive = small, poorly fitted or top-dose-only effect; inactive = no such curve, though single readings can be large or run the other way; also: potency is read from the fitted curve at half-maximal effect; % is scaled to controls: 0 for no effect and ±100 for the full control effect; nearly all actives have a fitted effect of over 50% in size
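Fission yeast strain RE007, carrying one chromosomally integrated HIV-1 vpr copy, was seeded at OD 0.01 in PMG+AL medium with 23 nL pinned compound. After 24 h at 30 °C and 99% humidity, viability was read by BacTiter-Glo luminescence.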
LmPK inh – qHTS Assay for Inhibitors of Leishmania Mexicana Pyruvate Kinase (LmPK). actives 0.37% (n = 290,000). Q27686. purified LmPK, Kinase-Glo ATP luminescence, 1 h. AID 1721, 2009. Potency, µM (doses to about 57.5 µM), for the others: top-dose activity change, negative = inhibition, hits mostly inhibitors; also: potency is read from the fitted curve at half-maximal effect; % is scaled to controls: 0 for no effect and ±100 for the full control effect
Target sequence (Q27686 whole entry, looked up): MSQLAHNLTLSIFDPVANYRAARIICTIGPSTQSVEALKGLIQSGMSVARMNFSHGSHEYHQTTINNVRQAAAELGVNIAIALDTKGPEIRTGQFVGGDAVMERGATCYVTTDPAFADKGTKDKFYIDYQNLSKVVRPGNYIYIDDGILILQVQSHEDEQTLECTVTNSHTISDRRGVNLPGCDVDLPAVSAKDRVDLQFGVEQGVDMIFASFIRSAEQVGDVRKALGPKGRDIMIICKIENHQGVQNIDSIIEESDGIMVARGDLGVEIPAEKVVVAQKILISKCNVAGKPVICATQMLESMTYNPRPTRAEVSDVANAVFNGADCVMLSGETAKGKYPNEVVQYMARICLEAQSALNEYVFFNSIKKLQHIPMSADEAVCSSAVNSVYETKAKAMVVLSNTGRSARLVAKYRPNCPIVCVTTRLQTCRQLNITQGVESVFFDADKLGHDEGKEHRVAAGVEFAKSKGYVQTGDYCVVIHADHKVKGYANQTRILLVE
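Pyruvate kinase activity monitored as ATP production (luciferase luminescence). Conditions: 0.1 nM enzyme, 0.5 mM PEP, 0.1 mM ADP, 1 h, RT; normalized against uninhibited and no-enzyme wells.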
TbPYK inhibitor – qHTS of Trypanosoma Brucei Inhibitors; actives 0.12% (n = 410,000); Potency, µM (titrated, usually from 76.8 µM), inactives show at the highest dose activity, negative = inhibition, actives largely listed as inhibitors; AID 624173, 2012; TbPYK enzyme, Kinase-Glo Plus ATP luminescence, 45 min; also: potency is read from the fitted curve at half-maximal effect; % is scaled to controls: 0 for no effect and ±100 for the full control effect; nearly all actives have a fitted effect of over 50% in size
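Quantitative HTS: titrated library compounds versus trypanosomal pyruvate kinase in TEA buffer (pH 7.2) containing KCl, MgCl2, BSA and Tween-20. Reactions were initiated with ADP, 130 uM final. Kinase-Glo Plus luminescence was read after 45 min at RT.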
Starred values were filed as active, the others as inactive; [ ] = remark or other dose. Shown is part of a subset that was picked to be rich in hits. Unless noted, calls follow the shape of the dose curve; as a rule, active = well fitted curve in the direction sought with a large enough effect; inconclusive = small, poorly fitted or top-dose-only effect, or another doubt; inactive = no such curve, though single readings can be large; an effect the other way counts as inactive or inconclusive.

How did CC(=O)c1cnc2cc(-c3ccc(C)cc3)nn2c1C do in these assays?
FBPA Giardia inh: -2%; Shiga inhibitor: 13*; Cycloheximide cs: 26*; RE007 growth inh: -4%; LmPK inh: -15%; TbPYK inhibitor: 3%

How did CCC(C)c1ccc(NC(=S)NCc2cccs2)cc1 (configuration not stated) do in these assays?
FBPA Giardia inh: 1%; Shiga inhibitor: 76*; Cycloheximide cs: 23*; RE007 growth inh: -30%; LmPK inh: 2%; TbPYK inhibitor: -19%

What do the screens show for `O=C(Nc1ccccc1C(=O)NCc1ccco1)c1ccccc1`?
FBPA Giardia inh: 1%; Shiga inhibitor: 25; Cycloheximide cs: 10; RE007 growth inh: 1%; LmPK inh: 4%; TbPYK inhibitor: -21%

Results for Cc1ccccc1NC(=O)Cn1cc(S(=O)(=O)N2CCCC2)c(S(=O)(=O)N2CCCC2)c1 ?
TbPYK inhibitor: -6%

How did COc1cccc(OC)c1C(=O)Nc1ccc(CN2CCCCC2)cc1 do in these assays?
FBPA Giardia inh: 0%; Shiga inhibitor: -8; Cycloheximide cs: -1; RE007 growth inh: -3%; LmPK inh: -8%; TbPYK inhibitor: 1%

What do the screens show for `Cc1ccc(/C=C2\SC(=S)N(CCC(=O)NNC(=O)c3ccncc3)C2=O)cc1`?
FBPA Giardia inh: 16%; Shiga inhibitor: 3; Cycloheximide cs: -2; RE007 growth inh: -5%; LmPK inh: 2%; TbPYK inhibitor: 0%

What do the screens show for `O=C(c1ccccc1)n1nc(-c2ccccc2)nc1NCc1ccc(F)cc1`?
TbPYK inhibitor: 8%

How did COc1cc(CN2CCC(C(=O)NCCC(C)C)CC2)ccc1OCc1ccccc1 do in these assays?
FBPA Giardia inh: -10%; Shiga inhibitor: 101*; Cycloheximide cs: 25*; RE007 growth inh: 7%; LmPK inh: 1%; TbPYK inhibitor: 7%

How did Cc1ccc(C(=O)NCC(=O)NC2CCC(C)CC2)s1 (configuration not stated) do in these assays?
RE007 growth inh: 0%; TbPYK inhibitor: -5%

How did CCN(CC)c1ccc(NC(=O)c2cc3c(=O)n4cccc(C)c4nc3n2C)c(C)c1 do in these assays?
TbPYK inhibitor: -4%

Results for Cc1ccc(-c2cc3nc(C)cc(C)n3n2)cc1 ?
FBPA Giardia inh: -18%; Shiga inhibitor: 78*; Cycloheximide cs: 38*; RE007 growth inh: -20%; LmPK inh: -8%; TbPYK inhibitor: 0%

What do the screens show for `C/C(=N/NC(=O)c1ccoc1C)c1cccc(NC(=O)C(F)(F)F)c1`?
FBPA Giardia inh: 0%; Shiga inhibitor: 104*; Cycloheximide cs: 59*; RE007 growth inh: 15%; LmPK inh: -6%; TbPYK inhibitor: 0%

How did O=C(N/N=C/c1ccc2c(c1)OCO2)c1ccc(Br)o1 do in these assays?
FBPA Giardia inh: -11%; Shiga inhibitor: 139*; Cycloheximide cs: 81*; RE007 growth inh: 2%; LmPK inh: inconclusive; TbPYK inhibitor: 1%

What do the screens show for `CNC(=O)Oc1cccc(-c2cn3cc(OC(=O)NC)ccc3n2)c1`?
FBPA Giardia inh: inconclusive; Shiga inhibitor: active; Cycloheximide cs: 37*; RE007 growth inh: inconclusive; LmPK inh: -21%; TbPYK inhibitor: -8%

What do the screens show for `O=C(COc1ccccc1Cl)NCC1(N2CCOCC2)CCCCC1`?
TbPYK inhibitor: 6%

Results for CCc1nnc(NC(=O)c2nc(S(=O)(=O)Cc3cccc(C)c3)ncc2Cl)s1 ?
FBPA Giardia inh: inconclusive; Shiga inhibitor: 74*; Cycloheximide cs: 58*; RE007 growth inh: -17%; LmPK inh: -2%; TbPYK inhibitor: -10%

How did CC(=O)c1ccc(NC(=O)C2CC(c3ccc(F)cc3)=NO2)cc1 (configuration not stated) do in these assays?
FBPA Giardia inh: 7%; Shiga inhibitor: 1; Cycloheximide cs: -1; RE007 growth inh: -7%; LmPK inh: 12%; TbPYK inhibitor: -3%

What do the screens show for `Cc1cccc(-c2noc(-c3cccnc3NCc3ccc(Cl)cc3)n2)c1`?
TbPYK inhibitor: -12%

How did Cn1ncc(N=Cc2ccccc2)c1C(N)=O do in these assays?
FBPA Giardia inh: -25%; Shiga inhibitor: 26; Cycloheximide cs: 9; RE007 growth inh: 2%; LmPK inh: 4%; TbPYK inhibitor: -1%

How did CCOc1ccccc1NC(=O)Nc1nnc(N2CCCC(C)C2)s1 (configuration not stated) do in these assays?
TbPYK inhibitor: -1%

What do the screens show for `Cc1c(C(=O)Oc2cccc3cccnc23)cccc1[N+](=O)[O-]`?
FBPA Giardia inh: inconclusive; Shiga inhibitor: 171*; Cycloheximide cs: 41*; RE007 growth inh: inconclusive; LmPK inh: 10%; TbPYK inhibitor: 2%

How did CC1CCCN(CCOc2ccc3ccccc3c2Br)C1 (configuration not stated) do in these assays?
FBPA Giardia inh: inconclusive; Shiga inhibitor: 43*; Cycloheximide cs: 14; RE007 growth inh: -9%; LmPK inh: 1%; TbPYK inhibitor: -17%

How did O=C(Cc1ccccc1)N/N=C/c1cccc([N+](=O)[O-])c1 do in these assays?
FBPA Giardia inh: -9%; Shiga inhibitor: 12; Cycloheximide cs: 9.6*; RE007 growth inh: 0%; LmPK inh: 4%; TbPYK inhibitor: 3%

How did CCCN(CCC)C(=O)Cn1c(=O)n(-c2cccc(C)c2)c(=O)c2c1c1cc(OC)ccc1n2C do in these assays?
TbPYK inhibitor: -6%

How did O=[N+]([O-])c1cccc(C2CC(c3ccccc3)=NN2c2ccccc2)c1 (configuration not stated) do in these assays?
FBPA Giardia inh: 3%; Shiga inhibitor: 55; Cycloheximide cs: 20*; RE007 growth inh: -16%; LmPK inh: 0%; TbPYK inhibitor: -1%

How did O=C(Nc1ccc2c(c1)CCC2)Nc1ccccc1F do in these assays?
Shiga inhibitor: 64*; Cycloheximide cs: 47*; RE007 growth inh: 9%; LmPK inh: -20%; TbPYK inhibitor: 0%
